Assay [1] in a line: Tanguay_ZF_120hpf_CFIN_legacy: (Legacy) Oregon State University Tanguay Lab 120 Hour Post-fertilization zebrafish Assay for Caudal Fin Malformation (AID 2283649). An outline of the steps:
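Embryos were collected from Tropical 5D wild-type adults and dechorionated at 4 hpf. At 6 hpf each was exposed, one per well, at 0.64% DMSO and 28C. At 120 hpf fin morphology was scored; dead embryos were excluded.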

The nature of assay [2]: Tanguay_ZF_120hpf_PIG_legacy: (Legacy) Oregon State University Tanguay Lab 120 Hour Post-fertilization zebrafish Assay for Pigmentation Malformation (AID 2283650). In outline: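 Dechorionated Tropical 5D wild-type embryos, one per well from 6 hpf, statically exposed at 28C in the dark until 120 hpf, 0.64% DMSO final. Pigmentation scored present/absent by brightfield microscopy; dead embryos not scored; fitted versus DMSO.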

The nature of assay [3]: Tanguay_ZF_120hpf_CIRC_legacy: (Legacy) Oregon State University Tanguay Lab 120 Hour Post-fertilization zebrafish Assay for Circulatory Malformation (AID 2283651). In outline: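 Read-out: presence or absence of circulatory malformation at 120 hpf, scored by brightfield microscopy, fitted in the gain-of-signal direction against DMSO baseline. Wild-type 5D larvae were exposed from 6 hpf after enzymatic chorion removal.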

Read-out in assay [4]: kallikrein-3 (KLK3), KLK3 (gene 354)
Put plainly: LTEA_HepaRG_KLK3: Life Technologies and Expression Analysis (LTEA) Assay for kallikrein-3 (KLK3) using HepaRG (AID 2283652; active = hit-call score of the fitted dose curve at least 0.9, where 1 is the maximum; inactive = score below 0.9). The conditions noted are these: mRNA level, 48 h; actives raise or lower the signal. In outline:
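Differentiated human HepaRG cells in serum-free induction medium exposed 48 h in duplicate, eight-point half-log series from 100 uM in 0.5% DMSO. KLK3 mRNA by qRT-PCR, normalised to ACTB, GAPDH, POLR2A; bidirectional fit versus DMSO.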

Read-out in assay [5]: solute carrier (SLC22A6), SLC22A6 (gene 9356)
Put plainly: LTEA_HepaRG_SLC22A6: Life Technologies and Expression Analysis (LTEA) Assay for solute carrier (SLC22A6) using HepaRG (AID 2283653; active = hit-call score of the fitted dose curve at least 0.9, where 1 is the maximum; inactive = score below 0.9). The conditions noted are these: mRNA level, 48 h; actives raise or lower the signal. In outline: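 This endpoint tracks SLC22A6 mRNA induction or suppression in human HepaRG cultures after 48 h dosing, concentrations reaching 100 uM. Values derive from bidirectional fitting against DMSO controls.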

Assay [6] is described as follows: Tanguay_ZF_120hpf_TRUN_legacy: (Legacy) Oregon State University Tanguay Lab 120 Hour Post-fertilization zebrafish Assay for Truncated Body (AID 2283655). An outline of the steps:
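5D wild-type larvae; pronase dechorionation; static exposure 6→120 hpf, 28C; DMSO 0.64% final; 5uM trimethyltin chloride positive control. Readout: presence/absence of truncated body, analyzed relative to DMSO.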

Assay [7] is described as follows: Tanguay_ZF_120hpf_NC_legacy: (Legacy) Oregon State University Tanguay Lab 120 Hour Post-fertilization zebrafish Assay for Notochord and Tail Malformation (AID 2283656). In outline:
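Dechorionated Tropical 5D wild-type zebrafish embryos, one per well from 6 hpf, statically exposed to 120 hpf at 28C in 0.64% DMSO final. Notochord distortion scored present/absent by brightfield; dead embryos excluded.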

Read-out in assay [8]: solute carrier (SLC10A1), SLC10A1 (gene 6554)
Put plainly: LTEA_HepaRG_SLC10A1: Life Technologies and Expression Analysis (LTEA) Assay for solute carrier (SLC10A1) using HepaRG (AID 2283657; active = hit-call score of the fitted dose curve at least 0.9, where 1 is the maximum; inactive = score below 0.9). The conditions noted are these: mRNA level, 48 h; actives raise or lower the signal. In outline: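 HepaRG cells (single lot) exposed 48 h in serum-free induction medium, 8-point half-log series from 100 uM top in 0.5% DMSO, duplicate. SLC10A1 mRNA by qRT-PCR normalised to ACTB, GAPDH, POLR2A; bidirectional fit versus DMSO.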

Read-out in assay [9]: matrix metalloproteinase-1 (MMP1), MMP1 (gene 4312)
The assay is described as follows: LTEA_HepaRG_MMP1: Life Technologies and Expression Analysis (LTEA) Assay for matrix metalloproteinase-1 (MMP1) using HepaRG (AID 2283658; active = hit-call score of the fitted dose curve at least 0.9, where 1 is the maximum; inactive = score below 0.9). As to conditions: mRNA level, 48 h; actives raise or lower the signal. An outline of the steps:
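Bidirectional concentration-response fitting relative to 0.5% DMSO gives the endpoint, derived from MMP1 mRNA levels (qRT-PCR) in human HepaRG cells treated 48 h with chemicals up to 100 uM.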

A short description of assay [10]: Tanguay_ZF_120hpf_TR_legacy: (Legacy) Oregon State University Tanguay Lab 120 Hour Post-fertilization zebrafish Assay for Touch Response (AID 2283667). In outline: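 Tropical 5D wild-type zebrafish embryos statically exposed to 120 hpf at 28°C, sealed and dark-covered, 0.64% DMSO final; touch response scored as present/absent by brightfield microscopy at 120 hpf. Trimethyltin chloride 5 uM positive control; dead embryos not scored.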

Read-out in assay [11]: Cytochrome P450 (CYP24A1_1), CYP24A1 (gene 1591)
Put plainly: LTEA_HepaRG_CYP24A1_1: Life Technologies and Expression Analysis (LTEA) Assay for Cytochrome P450 (CYP24A1_1) using HepaRG (AID 2283671; active = hit-call score of the fitted dose curve at least 0.9, where 1 is the maximum; inactive = score below 0.9). As to conditions: mRNA level, 48 h; actives raise or lower the signal. An outline of the steps:
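Differentiated human HepaRG cells in serum-free induction medium, exposed 48 h in duplicate to eight half-log concentrations from 100 uM top, 0.5% DMSO. Transcript measured by TaqMan qRT-PCR, normalised to ACTB, GAPDH, POLR2A; bidirectional fitting versus DMSO.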

Assay [12] can be described thus: CCTE_Padilla_ZF_144hpf_TERATOSCORE: (Legacy) CCTE's 144 Hour Post-fertilization zebrafish Assay Teratoscore, Padilla Lab (AID 2283679; active = hit-call score of the fitted dose curve at least 0.9, where 1 is the maximum; inactive = score below 0.9;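 as to AC50: zebrafish embryos with chorions exposed by immersion from 6-8 hpf to 5 dpf with daily renewal; teratogenicity score from eye scoring of death hatching and malformations at 144 hpf; higher score means more developmental defects relative to DMSO baseline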). In outline: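 Larvae scored by eye at 144 hpf for death, hatching and malformations after a day in clean Hanks'. Before that, daily-renewed exposure at 80 uM (0.4% DMSO, 26C) from roughly 6-8 hpf through 5 dpf, 4 embryos per chemical.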

Assay [13] in a line: Tanguay_ZF_120hpf_ActivityScore_legacy: (Legacy) Oregon State University Tanguay Lab 120 Hour Post-fertilization zebrafish Assay Score for Activity (AID 2283742). An outline of the steps: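 Dechorionated Tropical 5D embryos, one per well from 6 hpf, statically exposed to 120 hpf at 28 °C in 0.64% DMSO. Mortality and malformations scored binary by brightfield microscopy; activity score combines 18 endpoints, fitted positively versus DMSO.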

The nature of assay [14]: Tanguay_ZF_120hpf_SWIM_legacy: (Legacy) Oregon State University Tanguay Lab 120 Hour Post-fertilization zebrafish Assay for Swim Bladder Malformation (AID 2283654).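 Also: swim bladder malformation in each larva scored yes or no under brightfield.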 An outline of the steps: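 Dechorionated wild-type Tropical 5D zebrafish embryos, one per well from 6 hpf, were statically exposed at 28C until 120 hpf in 0.64% DMSO. Swim bladder malformation scored as present/absent by brightfield microscopy; not scored in dead larvae.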

Assay [15] has as its system Thyroperoxidase (TPO), gene 54314. Put plainly: CCTE_Simmons_AUR_rTPO: CCTE's Amplex UltraRed Assay for Thyroperoxidase (TPO) Inhibition, Simmons Lab (AID 2283662).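 As to AC50: potency for loss of signal meaning inhibition of peroxidase activity.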 In outline:
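Cell-free peroxidase activity assay using rat thyroid gland microsomes with excess H2O2 (300 uM) and 25 uM Amplex UltraRed. Compounds tested from 5 nM to 87.5 uM; fluorescence measured after 30 min at 37C, analysed relative to DMSO baseline.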

Assay [16] can be described thus: CCTE_Simmons_CellTiterGLO_HEK293T: Viability Assessment in CCTE's Assays for Thyroperoxidase (TPO) Inhibition, Simmons Lab (AID 2283665).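 As to AC50: cells exposed to compound for 24 h before readout; actives reduce ATP signal below DMSO vehicle meaning cytotoxicity.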 In outline: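 HEK293T, 10 000 cells/well, DMEM + 1% FBS; 8-pt titration 5 nM–87.5 uM [final], 0.5% DMSO; 24 hr, 37C, 5% CO2; CellTiter-Glo luminescence; n=3 biological replicates.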
(In general: ATP-based viability assays read luminescence as a measure of living cells.)

Assay [17] is described as follows: CEETOX_H295R_MTT_cell_viability: Viability Assessment in the CeeTox HT-H295R MTT Assay (AID 2283718; active = hit-call score of the fitted dose curve at least 0.9, where 1 is the maximum; inactive = score below 0.9). An outline of the steps: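 Human H295R adrenal cells, prestimulated 48 h with 10 uM forskolin, were exposed 48 h to chemicals in 0.1% DMSO. Viability was measured in the same wells by MTT (0.5 mg/ml, 4 h, 37 C), absorbance 570/650 nm, as percent of controls.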

A short description of assay [18]: STM_H9_OrnithineISnorm_perc: Stemina devTOX quickPredict H9 human embryonic stem cell (hESC)-based Assay for Ornithine (ORN) Metabolite Biomarker, Normalized (AID 2283712; active = hit-call score of the fitted dose curve at least 0.9, where 1 is the maximum; inactive = score below 0.9;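 also: ornithine released into spent medium during last day measured by mass spectrometry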). In outline: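 H9 human embryonic stem cells kept pluripotent receive test chemical over 72 h, refreshed daily by media exchange. Media from the closing 24 h is deproteinized and analysed by UPLC-HRMS on an amide column; ornithine signal is scaled to labelled standard and vehicle.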

Assay [19] can be described thus: STM_H9_OrnCyssISnorm_ratio: Stemina devTOX quickPredict H9 human embryonic stem cell (hESC)-based Assay for Ornithine (ORN):Cystine (CYSS) Ratio (AID 2283714). An outline of the steps: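 Undifferentiated H9 hESCs exposed 72 h, media and compound replaced every 24 h; final 24-h conditioned media deproteinized and analysed by UPLC-HRMS against C13 spike-ins. Value is the internal-standard-normalized ORN/CYSS ratio versus 0.1% DMSO.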

Inconclusive results are not listed. Calls of active or inactive are those of the source. The calls were made as follows, unless noted: active = hit-call score of the fitted dose curve at least 0.9, where 1 is the maximum; inconclusive = response in the unintended direction; inactive = score below 0.9.

As a reminder, the AC50 is the concentration at which the activity in the assay is half-maximal. On to `O=C(O)C(F)(F)C(F)(F)C(F)(F)C(F)(F)C(F)(F)C(F)(F)C(F)(F)C(F)(F)C(F)(F)C(F)(F)F`, for which the result in assay [1], in [2], in assay [3], in assay [4], in assay [5] and in [6] was inactive. Further, the outcome in [7], in assay [9], in assay [10], in assay [11] and in assay [13] was inactive. For the same molecule, the AC50 in assay [8] is 47.8 µM (active); in assay [12] it was 8.02 µM (active).
Turning to `CCOP(=S)(OCC)SCSP(=S)(OCC)OCC`, the call in [1], in [3], in assay [14], in assay [6], in assay [7] and in [10] was inactive. Further, the outcome in assay [17] and in assay [13] was inactive. The AC50 in assay [15] was 9.6 µM (active); in [16], 46.6 µM (active); in assay [12], 5.5 µM (active).
`CC(=O)[O][Hg][c]1ccccc1`: the call in assay [1], in assay [2], in assay [3], in assay [14], in [6] and in [7] was inactive. Further, in assay [10], the molecule was classed as inactive. Further, the AC50 is 0.066 µM (active) in assay [12], 0.476 µM (active) in assay [18], 0.311 µM (active) in [19] and 0.111 µM (active) in [13].
Consider `CC12CC1(C)C(=O)N(c1cc(Cl)cc(Cl)c1)C2=O` (stereo unspecified), for which the molecule was called inactive in [2], in assay [3], in assay [14], in assay [6], in assay [7] and in assay [15]. For the same molecule, the molecule was called inactive in assay [16], in assay [10], in [12], in [17] and in assay [13]. Also, the AC50 was 61 µM (active) in [18] and 50 µM (active) in assay [19].
As to `C[C@]12CCC(=O)C[C@@H]1CC[C@@H]1[C@@H]2CC[C@]2(C)[C@@H](O)CC[C@@H]12`, the molecule was called inactive in assay [1], in assay [2], in [3], in assay [6], in assay [7] and in assay [10]. For the same molecule, the molecule was called inactive in assay [17] and in assay [13]. The AC50 in [12] is 11.6 µM (active).
For `C=C(C)C(=O)[O][Sn]([CH2]CCC)([CH2]CCC)[CH2]CCC`, the molecule was classed as inactive in assay [1], in assay [2], in assay [3], in [14], in assay [6] and in assay [7]. Further, the molecule was classed as inactive in assay [10]. The AC50 is 0.0483 µM (active) in assay [12], 0.494 µM (active) in assay [18], 0.441 µM (active) in assay [19] and 1.54 µM (active) in assay [13].
Turning to `NC(=O)O`, the call in assay [1], in assay [3], in [4], in assay [5], in [14] and in assay [6] was inactive. The molecule was classed as inactive in assay [7], in [8], in assay [9], in assay [10], in assay [11] and in assay [12]. In addition, the outcome in [13] was inactive.
